According to PubChem BioAssay AID504834 (National Center for Advancing Translational Sciences (NCATS), 2011):
Screen size: about 320,000 compounds; about 22,000 (6.9%) were called active. Roughly 27% stayed inconclusive and do not appear here. Calls come from the whole dose curve; as a rule, active = well fitted inhibition curve with a large enough effect; inconclusive = small, poorly fitted or top-dose-only effect, or another doubt; inactive = no such curve, though single readings can be large or run the other way. The entries come from a sample that favours actives as a whole. Where a call stands in place of a potency, no number is given.

Experiment: Primary qHTS for delayed death inhibitors of the malarial parasite plastid, 96 hour incubation
Settings: P. falciparum luciferase reporter growth; series mostly up to 28.7 µM
How it was run: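 Plates of compound plus infected erythrocytes (2% hematocrit, 0.05% parasitemia final) incubate 96 hours, 37 C, 5% CO2. Detection reagent added; reduced luminescence from the parasites' luciferase reporter flags inhibition.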
Potency is the fitted concentration of half-maximal effect.

| Structure (SMILES) | Potency |
| --- | --- |
| Cc1ccc(Cl)cc1NC(=S)N(CCN(C)C)Cc1cccs1 | inactive |
| COc1ccccc1Cn1c(=S)[nH]c2cc(C(=O)N3CCN(C)CC3)ccc2c1=O | inactive |
| CCOc1ccc(S(=O)(=O)Nc2ccc(OC)nc2)cc1 | inactive |
| CCOc1ccc(N(CC(=O)NCCOc2ccccc2OC)S(=O)(=O)c2ccccc2)cc1 | inactive |
| COC(=O)c1ccc(N2CCOCC2)c(NC(=O)c2ccc(Br)o2)c1 | inactive |
| Cc1cccc(S(=O)(=O)CC(=O)Nc2nc(-c3ccccc3)cs2)c1 | inactive |
| COc1ccc(C2(C)NC(=O)N(CC(=O)c3ccc4c(c3)OCO4)C2=O)cc1 (stereo not given) | inactive |
| COc1ccc(-c2csc(NC(=O)COC(=O)c3ccc(Br)o3)n2)cc1 | inactive |
| CCOc1ccc(NC(=O)c2ccc(NC(=O)CN3C(=O)C(=O)N(CC(C)C)C3=O)cc2)cc1 | inactive |
| Cc1cccc(N2CC(C(=O)Nc3ccccc3N3CCCC3)CC2=O)c1C (stereo not given) | 5.22 µM (active) |
| COc1cccc(NC(=S)NCc2ccccn2)c1 | inactive |
| CC(Oc1cccc(Cl)c1)C(=O)Nc1ccc(S(=O)(=O)Nc2ncccn2)cc1 (stereo not given) | inactive |
| CCC(=O)NCc1cc(-c2nn(C)c(=O)c3ccccc23)ccc1OC | inactive |
| COc1cccc(-c2nc(CS(=O)(=O)CC(=O)NCCc3ccc(OC)c(OC)c3)c(C)o2)c1 | inactive |
| COc1cc(C#Cc2ccc3cc(CCCO)oc(=O)c3c2)cc(OC)c1 | inactive |
| CC(C)NC(=O)N1CCN(c2ccncc2S(=O)(=O)N2CCCCC2)CC1 | inactive |
| Cn1c(Nc2cccc(Cl)c2)nc2ccccc21 | inactive |
| COc1ccccc1CCC(=O)OCC(=O)N1CCN(S(=O)(=O)c2ccc(C)cc2C)CC1 | inactive |
| O=C(NCCCN1CCCCC1)C1CC(=O)N(CCc2ccccc2)C1 (stereo not given) | inactive |
| CN1CCN(Cc2ccccc2C(F)(F)F)CC1 | inactive |
| NC(=O)c1nnsc1-c1ccc(-c2snnc2C(N)=O)cc1 | inactive |
| CCOC(=O)c1c(NC(=S)NC)sc2c1CCCC2 | 8.28 µM (active) |

| Structure (SMILES) | Potency |
| --- | --- |
| Cc1nonc1C1CCCN1C(=O)c1cc(COc2cccc(C(F)(F)F)c2)on1 (stereo not given) | inactive |
| O=C(NC(Cc1ccc(O)cc1)C(=O)O)/C(=C/c1ccccc1)NC(=O)c1ccccc1 (stereo not given) | 11.7 µM (active) |
| N=c1c2c3c(sc2ncn1N)CCCCC3 | 3.7 µM (active) |
| CCCCn1c(N)c(N(CC(C)C)C(=O)CSc2ccc([N+](=O)[O-])cc2)c(=O)[nH]c1=O | inactive |
| CC(=O)Oc1ccc2c(c1)C(=O)c1ccccc1C2=O | inactive |
| O=C(c1ccc(Cl)s1)N(Cc1nnc(-c2ccccc2Cl)o1)C1CC1 | inactive |
| COc1ccc(CC(=O)N/N=C/c2cc([N+](=O)[O-])cc(Br)c2O)cc1 | inactive |
| Fc1ccccc1N=C1Nc2cccc3cccc1c23 | inactive |
| CC1CN(C(=S)Nc2ccccc2F)CC(C)O1 (stereo not given) | inactive |
| CC1(C)CC(=O)C=C(N2CCCC2)C1 | inactive |
| Cc1cccc(C2C3=C(CCCC3=O)N=C3c4ccccc4C(=O)C32)c1 (stereo not given) | inactive |
| COc1cccc(N(C(=O)C2COc3ccccc3O2)C(C(=O)NC2CCCCC2)c2ccc(O)cc2)c1 (stereo not given) | inactive |
| CN(CCC(=O)Nc1cc(S(=O)(=O)N(C)C)ccc1Cl)CC(=O)Nc1ccc(F)cc1 | inactive |
| COc1ccccc1C(=O)Nc1ccnn1C1CCN(Cc2cnn(C)c2)CC1 | inactive |
| O=C(Nc1nc2ccc([N+](=O)[O-])cc2s1)c1ccc(S(=O)(=O)N2CCCc3ccccc32)cc1 | inactive |
| CCCc1ccc(-c2csc(NC(=O)Cc3cccs3)n2)cc1 | 11.7 µM (active) |
| O=C(c1ccc(OC2CCN(C/C=C/c3ccc(F)cc3)CC2)cc1)N1CCCCC1 | inactive |
| CCC(=O)Nc1ccc(C(=O)Nc2ccc3c(c2)C(=O)N(CC2CCCO2)C3=O)cc1 (stereo not given) | inactive |
| O=C(O)c1cnn2c(C(F)(F)F)cc(-c3ccccc3)nc12 | inactive |
| O=C1CN(C(=O)c2cc(F)cc(F)c2)c2ccccc2N1 | inactive |
| CCc1ccc(N(CC(=O)NCc2cccnc2)S(=O)(=O)c2ccccc2)cc1 | inactive |
| CCCCCn1c(SCCC(C)C)nc2c1c(=O)[nH]c(=O)n2C | 13.1 µM (active) |

| Structure (SMILES) | Potency |
| --- | --- |
| COc1ccc(C(=O)N2CCCN(C)CC2)c(OC)c1 | inactive |
| CC1CCN(S(=O)(=O)c2ccc(NC(=O)C3CC(=O)N(c4ccccc4)C3)cc2)CC1 (stereo not given) | inactive |
| Cc1ccc(CC2C(=O)N(c3ccc(F)cc3)C(=O)C2C)cc1 (stereo not given) | inactive |
| Cc1noc(C)c1C(=O)OCC(=O)/C=C1\N(C)c2ccccc2C1(C)C | inactive |
| COc1cc(NC(=S)N2CCCC(C)C2)cc(OC)c1OC (stereo not given) | 10.4 µM (active) |
| O=C(/C(=C/c1cccc(Cl)c1)c1nc2ccccc2[nH]1)c1ccccc1 | 11.7 µM (active) |
| Cn1nc(C(C)(C)C)c([N+](=O)[O-])c1C(N)=O | inactive |
| COc1ccc(S(=O)(=O)NCCc2c[nH]c3ccccc23)cc1OC | inactive |
| O=C(Cn1c(-c2cscn2)nc2ccccc21)Nc1ccc(Cl)cc1 | inactive |
| COc1ccc(Cl)cc1C(=O)OCC(=O)NCc1cccs1 | inactive |
| CCOCN(C(=O)Cn1c(C(C)O)nc2ccccc21)c1c(C)cccc1CC (stereo not given) | 8.28 µM (active) |
| Cc1ccccc1C1=NC(C(F)(F)F)(C(F)(F)F)c2c(n(-c3ccc(F)cc3)c(=O)[nH]c2=O)N1 | 11.7 µM (active) |
| C=CCNc1ncnc2ccc(Br)cc12 | inactive |
| Cn1c(-c2sc3cc(C(F)(F)F)cnc3c2-c2ccccc2)n[nH]c1=S | inactive |
| Cc1ccc(S(=O)(=O)N(CC(=O)Nc2cccnc2)c2ccc(Br)cc2)cc1 | inactive |
| CC1CCN(c2nc3c(c(=O)[nH]c(=O)n3C)n2CCCc2ccccc2)CC1 | 10.4 µM (active) |
| C/C=C(/C)C(=O)Nc1cccc(C2=NOC3(C2)C[C@@H](C(N)=O)N(C(=O)C2(C)CC2)C3)c1 (stereo not given in full) | inactive |
| CC1CCCCC1NC(=O)COC(=O)Cc1ccc(Cl)cc1 (stereo not given) | inactive |
| O=C(O)CCCCCCCCc1cn(CN2C(=O)c3ccccc3C2=O)nn1 | inactive |
| O=C(O)Cn1c(Cc2ccccc2)nc2ccccc21 | inactive |
| COc1cccc2c(N/N=C/c3ccco3)cc(C)nc12 | inactive |
